In PubChem BioAssay (NCATS) one finds Potency data, which are given here for 14 molecules.

What all share (experiment): qHTS profiling for inhibitors of Plasmodium falciparum proliferation (AID 504749); note: nearly all actives have a fitted effect of over 60% in size
Common to all, as to conditions: P. falciparum in erythrocytes, SYBR Green DNA, 72 h; series mostly up to 28.7 µM
On the technique in general: qHTS replaces the single test concentration by a dilution series.

The subject of one assay is CP325. The gist of the method: (§1)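 SYBR Green fluorescence (ex 485 nm, em 535 nm) reports parasite DNA after 72 h compound exposure of infected red cells at 0.3% parasitemia, 2.5% hematocrit; signal normalized to 0.29 uM artemisinin and vehicle wells.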
The subject of the next assay is CP329. The gist of the method: as §1
The subject of the next assay is CP335. The gist of the method: as §1
In another assay the test system is DFO2036. The gist of the method:
as §1

The next assay has as its system DIV14. The gist of the method: as §1
In a further assay the test system is DIV17. The gist of the method:
as §1

For a further assay, the system named is DIV30. In short, it runs like this:
as §1

A further assay deals with Dd2. The gist of the method:
as §1

The next assay has as its system ECU. The gist of the method:
as §1

Another assay has as its system FAB9. In short, it runs like this:
as §1

The next assay relates to GB4. In short, it runs like this: as §1
The next assay deals with ICS. In short, it runs like this: as §1
In the next assay the test system is JCK. The gist of the method:
as §1

In the next assay the test system is N140. The gist of the method: as §1
Another assay deals with P93_24. The gist of the method:
as §1

The next assay deals with P94_40. The gist of the method:
as §1

The next assay deals with PAD. In short, it runs like this:
as §1

The next assay has as its system PC15. In short, it runs like this:
as §1

The test system of another assay is PC26. The gist of the method:
as §1

The subject of another assay is HB3. In short, it runs like this:
as §1

Inconclusive results are not listed. Calls of active or inactive are those of the source. Calls come from the whole dose curve; as a rule, active = well fitted inhibition curve with a large enough effect; inconclusive = small, poorly fitted or top-dose-only effect; inactive = flat fitted curve, though single readings scatter.
Potency is the fitted concentration of half-maximal effect.

As for `CC(C)(Sc1cc(C(C)(C)C)c(O)c(C(C)(C)C)c1)Sc1cc(C(C)(C)C)c(O)c(C(C)(C)C)c1`, the Potency result in the assay with CP325, in the assay with CP329, in the assay with DFO2036, in the assay with DIV14, in the assay with DIV17 and with DIV30 was “inactive” each time. The Potency entry in the assay on Dd2, in the assay on ECU, with FAB9, in the assay with GB4, in the assay on JCK and in the assay with N140 was “inactive” in each case. Further, the Potency entry in the assay with P93_24, in the assay on P94_40, in the assay on PAD, with PC15 and with PC26 was “inactive” throughout. Also, the results for the Potency with CP335 and in the assay with ICS were 3.61 µM (active) and 3.16 µM (active), respectively.

Consider `Cn1nnc2c(C(N)=O)ncn2c1=O`, for which the Potency result with CP325, in the assay with CP329, in the assay with CP335, in the assay on DFO2036, in the assay with DIV17 and in the assay with DIV30 was “inactive” in each case. In addition, the Potency result with Dd2, in the assay on ECU, in the assay with FAB9, in the assay on GB4, in the assay with HB3 and with ICS was “inactive” in each case. Besides, the Potency entry with JCK, in the assay on N140, in the assay on P93_24, in the assay on P94_40, in the assay with PAD and with PC15 was “inactive” each time. In the assay with PC26, the Potency result is “inactive”.

`C1CCC(C(CC2CCCCN2)C2CCCCC2)CC1` (centres undefined): the Potency in the assay with CP335 is 9.53 µM (active); in the assay with DFO2036 it was 11.2 µM (active); with DIV14, 3.79 µM (active); in the assay with DIV17 it was 3.38 µM (active); in the assay with Dd2 it was 12.6 µM (active); in the assay with ECU it was 5.01 µM (active). Also, the Potency in the assay with GB4 was 9.53 µM (active); in the assay with HB3 it was 11.2 µM (active); in the assay on ICS it was 1.12 µM (active); in the assay with JCK, 12.6 µM (active); in the assay on N140 it was 10 µM (active); in the assay on P93_24, 12.6 µM (active). Besides, the Potency in the assay on P94_40 is 11.2 µM (active); in the assay with PAD, 6.31 µM (active); in the assay on PC15, 5.01 µM (active); in the assay on PC26, 7.57 µM (active).

Regarding `CNS(=O)(=O)Cc1ccc2[nH]cc(CCN(C)C)c2c1`, the Potency entry in the assay on CP325, in the assay on CP329, with DFO2036, in the assay on DIV14, with DIV17 and in the assay on DIV30 was “inactive” in each case. Also, the Potency entry with Dd2, with ECU, with FAB9, with GB4, in the assay with HB3 and with ICS was “inactive” each time. Also, the Potency result with JCK, in the assay with N140, with P93_24, in the assay with P94_40, in the assay on PAD and with PC15 was “inactive” each time. The Potency result in the assay on PC26 is “inactive”.

As for `CC[C@H](C)C(=O)O[C@H]1C[C@@H](C)C=C2C=C[C@H](C)[C@H](CC[C@@H]3C[C@@H](O)CC(=O)O3)[C@H]21`, the Potency entry with CP325, in the assay with CP329, in the assay with DFO2036, in the assay on DIV14, in the assay with DIV30 and with Dd2 was “inactive” throughout. Also, the Potency entry with ECU, in the assay with FAB9, in the assay with GB4, in the assay with HB3, in the assay with ICS and in the assay with JCK was “inactive” throughout. Further, the Potency entry in the assay on N140, in the assay on P93_24, in the assay with P94_40, in the assay on PAD, in the assay with PC15 and in the assay with PC26 was “inactive” throughout.

`NC(=O)N1c2ccccc2CC(=O)c2ccccc21`: the Potency entry in the assay with CP325, with CP335, in the assay on DFO2036, with DIV14, with DIV17 and in the assay on DIV30 was “inactive” each time. Also, the Potency result with Dd2, in the assay on ECU, with FAB9, with GB4, in the assay on HB3 and with ICS was “inactive” each time. In addition, the Potency entry in the assay with JCK, in the assay with N140, in the assay with P93_24, in the assay with P94_40, with PAD and in the assay with PC15 was “inactive” throughout. Besides, the Potency result with PC26 is “inactive”.

`CCn1cc(C(=O)O)c(=O)c2cc(F)c(N3CCNCC3)cc21`: the Potency entry in the assay with CP329, in the assay with DIV14, with DIV17, in the assay on DIV30, in the assay on ECU and with FAB9 was “inactive” throughout. In addition, the Potency result with HB3, in the assay on JCK, in the assay with PAD, in the assay on PC15 and in the assay with PC26 was “inactive” in each case.

`CN(Cc1cc(Br)cc(Br)c1N)C1CCCCC1`: the Potency entry with CP325, in the assay on CP329, in the assay on DFO2036, in the assay with DIV17, in the assay on DIV30 and in the assay on ECU was “inactive” each time. Moreover, the Potency result with FAB9, in the assay with JCK, with N140, with PAD, in the assay with PC15 and in the assay with PC26 was “inactive” in each case.

`COC(=O)Nc1nc2ccc(C(=O)c3ccccc3)cc2[nH]1`: the Potency result in the assay on CP329, in the assay on CP335, in the assay on DFO2036, in the assay with DIV30, in the assay with Dd2 and in the assay on ECU was “inactive” in each case. Also, the Potency result in the assay on FAB9, in the assay with HB3, with ICS, in the assay with JCK, in the assay with N140 and in the assay with P93_24 was “inactive” throughout. For the same molecule, the Potency result in the assay with P94_40, in the assay on PAD and with PC15 was “inactive” throughout.

On to `CC(=O)Oc1ccccc1C(=O)Nc1ncc([N+](=O)[O-])s1`, for which the Potency result in the assay with CP325, in the assay on CP329, with DFO2036, in the assay on DIV30, in the assay with ECU and with FAB9 was “inactive” each time. Besides, the Potency entry in the assay with JCK, with N140, in the assay with P93_24, in the assay with P94_40, in the assay with PAD and in the assay with PC15 was “inactive” in each case. Also, the Potency entry with PC26 is “inactive”. Further, the Potency with DIV14 is 13.5 µM (active); in the assay with DIV17 it was 12 µM (active); with ICS, 11.2 µM (active).

For `COc1cc2c(Nc3ccc(Br)cc3F)ncnc2cc1OCC1CCN(C)CC1`, the Potency was 10.7 µM (active) in the assay with CP325; 4.26 µM (active) with CP335; 0.794 µM (active) with DFO2036; 1.51 µM (active) in the assay on DIV14; 2.39 µM (active) in the assay with DIV17; 8.91 µM (active) with Dd2. Besides, the Potency was 3.16 µM (active) in the assay on ECU; 10 µM (active) in the assay with FAB9; 1.51 µM (active) with GB4; 5.01 µM (active) with HB3; 3.98 µM (active) in the assay on ICS; 2.51 µM (active) with N140. For the same molecule, the Potency was 2 µM (active) with P93_24, 2.82 µM (active) in the assay on P94_40, 2.24 µM (active) with PAD and 7.08 µM (active) in the assay with PC15.

For the molecule `CC(C)(C#N)c1cc(Cn2cncn2)cc(C(C)(C)C#N)c1`, the Potency result in the assay with CP325, with CP329, in the assay on DFO2036, with DIV14, in the assay with DIV17 and with DIV30 was “inactive” throughout. For the same molecule, the Potency entry in the assay on Dd2, with ECU, in the assay on FAB9, in the assay with GB4, in the assay with HB3 and with ICS was “inactive” in each case. Besides, the Potency result with JCK, in the assay on N140, in the assay on P93_24, with P94_40, in the assay with PAD and in the assay with PC15 was “inactive” each time. For the same molecule, the Potency entry in the assay on PC26 is “inactive”.

Turning to `CCOc1cc(N)c(Cl)cc1C(=O)NCC1CN(Cc2ccc(F)cc2)CCO1` (centres undefined), the Potency in the assay with CP329 is 13.5 µM (active); in the assay with CP335, 6.75 µM (active); with ECU, 10 µM (active); in the assay with GB4, 12 µM (active); in the assay on HB3 it was 8.91 µM (active); in the assay on ICS, 3.98 µM (active). The Potency in the assay with P93_24 was 6.31 µM (active); in the assay with P94_40, 11.2 µM (active); with PAD, 11.2 µM (active).

Consider `CCOC(=O)c1ccc(C#Cc2ccc3c(c2)C(C)(C)CCS3)nc1`, for which the Potency entry in the assay with CP325, with CP329, in the assay with DFO2036, in the assay on DIV17, in the assay on DIV30 and with Dd2 was “inactive” each time. Moreover, the Potency entry in the assay with ECU, in the assay on FAB9, in the assay on GB4, with HB3, in the assay on JCK and in the assay with N140 was “inactive” each time. For the same molecule, the Potency result with P93_24, in the assay with P94_40, with PAD and in the assay on PC15 was “inactive” throughout.
